# Laboratory results reported in PubChem BioAssay (NCI).
# About 79,000 compounds went through this panel and 15% of them were active in at least one assay; those are over-represented in the sample as a whole. Values without a mark were called inactive. The source made the active and inactive calls. Rule as the data show it: active = growth inhibition above about 70%; inactive = the rest.
# Columns and labels:
# [1] = NCI Yeast Anticancer Drug Screen. Data for the rad50 strain (AID 155);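 also: 0% = growth of vehicle-only cultures of the same strain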; settings: S. cerevisiae rad50 strain growth inhibition, hits give high values
# Procedure, shortened: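 Growth of the mutant yeast was measured after compound exposure and referenced to vehicle-treated cultures.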
# [2] = NCI Yeast Anticancer Drug Screen. Data for the mec2-1 strain (AID 157); settings: S. cerevisiae mec2-1 strain, hits give high values
# Procedure, shortened: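 Yeast mec2-1 mutant treated with compound. Readout: growth inhibition vs vehicle controls.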
# [3] = NCI Yeast Anticancer Drug Screen. Data for the sgs1 mgt1 strain (AID 161);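 also: 0% = growth of cultures given vehicle only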; settings: S. cerevisiae sgs1 mgt1 strain, hits give high values
# Procedure, shortened: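 Test agents were incubated with a DNA-repair-mutant yeast strain. Growth was then read and compared against vehicle-treated controls.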
# [4] = NCI Yeast Anticancer Drug Screen. Data for the cln2 rad14 strain (AID 165);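 also: 0% = growth equal to vehicle treated cultures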; settings: S. cerevisiae cln2 rad14 strain, hits give high values
# Procedure, shortened: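 cln2 rad14 yeast strain; compound exposure; growth inhibition read vs vehicle controls.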
# [5] = NCI Yeast Anticancer Drug Screen. Data for the bub3 strain (AID 167); settings: S. cerevisiae bub3 mutant strain, hits give high values
# Procedure, shortened: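 Whole-cell yeast assay. The mutant strain was incubated with compounds, and growth inhibition was determined by comparison with vehicle-treated cells.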
# [6] = NCI Yeast Anticancer Drug Screen. Data for the mlh1 rad18 strain (AID 175); settings: S. cerevisiae mlh1 rad18 strain growth inhibition, hits give high values
# Procedure, shortened: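 Yeast w/ defined DNA-repair lesions; compound exposure; growth vs vehicle controls → % inhibition.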
# [7] = at 5.0 µM (retest, dose inferred, filed as 0.5)
# [8] = at 50.0 µM (retest, dose inferred, filed as 5.0)
SMILES,"growth inhibition [1, 7]","growth inhibition [1, 8]",growth inhibition ([1]; at 50.0 µM),"growth inhibition [2, 7]","growth inhibition [2, 8]",growth inhibition ([2]; at 50.0 µM),"growth inhibition [3, 7]","growth inhibition [3, 8]",growth inhibition ([3]; at 50.0 µM),"growth inhibition [4, 7]","growth inhibition [4, 8]",growth inhibition ([4]; at 50.0 µM),"growth inhibition [5, 7]","growth inhibition [5, 8]",growth inhibition ([5]; at 50.0 µM),"growth inhibition [6, 7]","growth inhibition [6, 8]",growth inhibition ([6]; at 50.0 µM)
Cc1ccc(C(C)(C)c2ccc(C(=O)O)cc2)cc1,-4%,-14%,25.1%,3%,4%,10.2%,-3%,0%,42.5%,1%,-10%,-12.7%,-6%,-8%,-2.5%,1%,-7%,8.9%
CCCCCCCCCCCC(O)CN1CCOCC1 (configuration not stated),49%,1%,98.4% (active),46%,9%,97.5% (active),49%,-2%,43.8%,46%,8%,91.5% (active),57%,31%,98.8% (active),43%,4%,94% (active)
Oc1ccc(N=Nc2ccccc2)cc1,13%,97% (active),98.5% (active),5%,99% (active),99.5% (active),-6%,64%,99.3% (active),-1%,98% (active),98.1% (active),4%,98% (active),98.8% (active),9%,98% (active),99.2% (active)
COc1ccc2c(c1)O[C@H]1c3ccc(O)cc3OC[C@@H]21,1%,35%,72.7% (active),8%,36%,69.5%,-2%,41%,68%,3%,16%,50.3%,5%,41%,74.2% (active),1%,53%,84% (active)
Cc1cc(=O)n(-c2ccc(F)cc2)n1C,1%,0%,30.9%,-6%,1%,-5.7%,0%,2%,31.7%,3%,15%,22.9%,0%,-2%,25.4%,2%,-16%,-23.6%
COc1ccc(/C=C(/NC(=O)c2ccccc2)C(=O)Nc2ccccc2)cc1OC,-13%,-6%,3.3%,-7%,-12%,16.1%,-6%,-5%,-18.4%,-23%,-24%,50.5%,-6%,9%,-8.25%,-4%,-11%,29.3%
O=C1C(C(O)(C(F)(F)Cl)C(F)(F)Cl)CCCC1C(O)(C(F)(F)Cl)C(F)(F)Cl (configuration not stated),95% (active),99% (active),99.7% (active),97% (active),100% (active),99.7% (active),95% (active),99% (active),99.8% (active),79% (active),100% (active),99.3% (active),35%,99% (active),99.7% (active),96% (active),99% (active),99.6% (active)
Cc1ccc(C(OS(=O)(=O)c2ccc(C)cc2)C(F)(F)F)cc1 (configuration not stated),-1%,-2%,62.6%,-11%,-1%,52.5%,-4%,-13%,72.9% (active),3%,-2%,15.1%,0%,37%,1.7%,19%,2%,66.2%
Cc1ccc2c(C3Cc4ccccc4N3C(=O)/C=C\C(=O)O)c(C)[nH]c2c1 (configuration not stated),23%,85% (active),87.5% (active),24%,91% (active),88.7% (active),37%,89% (active),92.7% (active),27%,82% (active),90.1% (active),35%,90% (active),90.6% (active),39%,95% (active),89.1% (active)
CC1=NOC(=O)C1N=Nc1ccc(Br)cc1C (configuration not stated),99% (active),95% (active),93% (active),100% (active),96% (active),94.6% (active),99% (active),94% (active),94.8% (active),99% (active),94% (active),92.8% (active),99% (active),96% (active),94.5% (active),99% (active),94% (active),90.5% (active)
O=NN(CCCl)C(=O)Oc1ccc(OC(=O)N(CCCl)N=O)cc1,87% (active),92% (active),59.6%,86% (active),99% (active),91% (active),93% (active),99% (active),90.2% (active),53%,90% (active),83.5% (active),56%,93% (active),84.5% (active),96% (active),97% (active),90.6% (active)
C/C=C/C=C\C1OC(O)([C@H](CC)C(=O)NC/C=C/C=C(\C)[C@H](OC)C(C)C2OC(\C=C/C=C/C=C(\C)C(=O)c3c(O)ccn(C)c3=O)[C@H](O)[C@@H]2O)C(O)C(O)C1(C)C (some centres not stated),-23%,-46%,35.5%,-26%,-18%,9.5%,-13%,34%,80.5% (active),-14%,35%,26.9%,-42%,-26%,26.1%,-41%,-62%,17%
CC(C)CC(N)C(=O)NNc1ccccc1 (configuration not stated),29%,94% (active),96.8% (active),23%,96% (active),84.2% (active),30%,97% (active),88.6% (active),19%,83% (active),94.2% (active),37%,96% (active),97.5% (active),72% (active),99% (active),98% (active)
S=C(Nc1ccccc1)NC1CCCCCCCCC1,-2%,29%,77% (active),-8%,42%,54.9%,5%,53%,90.6% (active),-59%,71% (active),60.7%,-5%,27%,30.8%,0%,44%,88.7% (active)
CCCCCCCCCCCCCC/C(=C/OCC[N+](C)(C)C)OC(C)=O (tested in a mixture with another compound),99% (active),99% (active),99.7% (active),99% (active),100% (active),99.8% (active),94% (active),100% (active),99.8% (active),99% (active),99% (active),99.3% (active),99% (active),99% (active),99.7% (active),98% (active),100% (active),99.7% (active)
Cc1ccc(SCc2ccccc2Cl)nn1,-2%,3%,6.6%,-9%,11%,-2.15%,-8%,17%,-2.3%,3%,20%,31.1%,6%,34%,15.4%,-1%,19%,4.75%
CC(C)COC(=O)C1C2C=CC(CC2)C1C(=O)OCC(C)C (configuration not stated),-13%,30%,30.1%,-4%,79% (active),18%,-1%,19%,29.6%,-11%,55%,4.6%,0%,82% (active),40.5%,-3%,86% (active),46.5%
CC1CCC(C(C)C2C(O)CC3C4CCC5CC(O)CCC5(C)C4CCC32C)NC1 (configuration not stated),3%,98% (active),91.8% (active),1%,96% (active),82.2% (active),6%,97% (active),93.2% (active),-4%,96% (active),90% (active),2%,95% (active),90% (active),4%,97% (active),92.9% (active)
c1ccc([P+](c2ccccc2)(c2ccccc2)C2CCCCO2)cc1 (configuration not stated),17%,74% (active),67.8%,-4%,83% (active),83.2% (active),4%,69%,35.1%,-2%,77% (active),49.5%,5%,77% (active),54%,1%,61%,81.1% (active)
